Experimental data published in PubChem BioAssay (NCI).
Compounds without any hit were thinned out: in the full panel of roughly 79,000, 15% have a hit. Unmarked numbers belong to inactive results. The source made the active and inactive calls. Cut-off read from the data, not from the text of the source: active = growth inhibition above about 70%; inactive = the rest.

Tests used:
[1] = NCI Yeast Anticancer Drug Screen. Data for the rad50 strain (AID 155);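 note: 0% = growth of vehicle-only cultures of the same strain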; details: S. cerevisiae rad50 strain growth inhibition, active compounds read high
Outline: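 DNA repair mutant yeast, compound exposure, growth read-out; inhibition is taken relative to vehicle.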

[2] = NCI Yeast Anticancer Drug Screen. Data for the mec2-1 strain (AID 157); details: S. cerevisiae mec2-1 strain, active compounds read high
Outline: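 Each compound was tested on mec2-1 yeast, a strain altered in DNA damage repair or cell cycle control. Growth inhibition is reported relative to vehicle.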

[3] = NCI Yeast Anticancer Drug Screen. Data for the sgs1 mgt1 strain (AID 161);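 note: 0% = growth of cultures given vehicle only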; details: S. cerevisiae sgs1 mgt1 strain, active compounds read high
Outline: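 Mutant yeast exposed to compound; growth scored against vehicle-only wells.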

[4] = NCI Yeast Anticancer Drug Screen. Data for the cln2 rad14 strain (AID 165);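 note: 0% = growth equal to vehicle treated cultures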; details: S. cerevisiae cln2 rad14 strain, active compounds read high
Outline: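 Test compounds were added to cln2 rad14 yeast cultures; inhibition of growth was then determined by comparison with vehicle treatment.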

[5] = NCI Yeast Anticancer Drug Screen. Data for the bub3 strain (AID 167); details: S. cerevisiae bub3 mutant strain, active compounds read high
Outline: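 In this screen, a yeast mutant lacking normal mitotic checkpoint function is challenged with compound. Relative growth versus vehicle gives the inhibition value.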

[6] = NCI Yeast Anticancer Drug Screen. Data for the mlh1 rad18 strain (AID 175); details: S. cerevisiae mlh1 rad18 strain growth inhibition, active compounds read high
Outline: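 Inhibition values reflect reduced growth of mutant yeast versus vehicle-treated controls following compound exposure; the mutations affect DNA damage repair.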

[7] = at 5.0 µM (retest, dose inferred, filed as 0.5)
[8] = at 50.0 µM (retest, dose inferred, filed as 5.0)

## COc1ccc(C(C)=O)c(OC(=O)c2ccccc2)c1OC(=O)c1ccccc1
[1]; [7]
  growth inhibition: -22%
[1]; [8]
  growth inhibition: 9%
[1]; at 50.0 µM
  growth inhibition: 5.05%
[2]; [7]
  growth inhibition: -1%
[2]; [8]
  growth inhibition: 7%
[2]; at 50.0 µM
  growth inhibition: 10.2%
[3]; [7]
  growth inhibition: -21%
[3]; [8]
  growth inhibition: -10%
[3]; at 50.0 µM
  growth inhibition: -12.1%
[4]; [7]
  growth inhibition: 2%
[4]; [8]
  growth inhibition: 11%
[4]; at 50.0 µM
  growth inhibition: -3%
[5]; [7]
  growth inhibition: -10%
[5]; [8]
  growth inhibition: -1%
[5]; at 50.0 µM
  growth inhibition: 1.15%
[6]; [7]
  growth inhibition: -1%
[6]; [8]
  growth inhibition: 4%
[6]; at 50.0 µM
  growth inhibition: -0.9%

## CC1=C(C#N)C(=O)OC1(C)C(CC(=O)c1ccccc1)c1ccccc1 (configuration not stated)
[1]; [7]
  growth inhibition: 0%
[1]; [8]
  growth inhibition: 3%
[1]; at 50.0 µM
  growth inhibition: -5.3%
[2]; [7]
  growth inhibition: 5%
[2]; [8]
  growth inhibition: 6%
[2]; at 50.0 µM
  growth inhibition: 4.45%
[3]; [7]
  growth inhibition: 20%
[3]; [8]
  growth inhibition: 16%
[3]; at 50.0 µM
  growth inhibition: 4.45%
[4]; [7]
  growth inhibition: 3%
[4]; [8]
  growth inhibition: 4%
[4]; at 50.0 µM
  growth inhibition: 49.8%
[5]; [7]
  growth inhibition: 2%
[5]; [8]
  growth inhibition: 11%
[5]; at 50.0 µM
  growth inhibition: 11.8%
[6]; [7]
  growth inhibition: 26%
[6]; [8]
  growth inhibition: 23%
[6]; at 50.0 µM
  growth inhibition: 1.85%

## CCCC(C)NCCCCCNc1cc(OC)cc2cccnc12 (configuration not stated)
[1]; [7]
  growth inhibition: 3%
[1]; [8]
  growth inhibition: 60%
[1]; at 50.0 µM
  growth inhibition: 78.8% (active)
[2]; [7]
  growth inhibition: 2%
[2]; [8]
  growth inhibition: 22%
[2]; at 50.0 µM
  growth inhibition: 48.5%
[3]; [7]
  growth inhibition: 25%
[3]; [8]
  growth inhibition: 62%
[3]; at 50.0 µM
  growth inhibition: 71.6% (active)
[4]; [7]
  growth inhibition: 14%
[4]; [8]
  growth inhibition: 40%
[4]; at 50.0 µM
  growth inhibition: 42%
[5]; [7]
  growth inhibition: 19%
[5]; [8]
  growth inhibition: 61%
[5]; at 50.0 µM
  growth inhibition: 82.2% (active)
[6]; [7]
  growth inhibition: -19%
[6]; [8]
  growth inhibition: 11%
[6]; at 50.0 µM
  growth inhibition: 76.5% (active)

## CC(C)(C)C(=O)CC(=O)C(F)(F)C(F)(F)C(F)(F)F.CC(C)(C)C(=O)CC(=O)C(F)(F)C(F)(F)C(F)(F)F.CC(C)(C)C(=O)CC(=O)C(F)(F)C(F)(F)C(F)(F)F.[Gd]
[1]; [7]
  growth inhibition: -7%
[1]; [8]
  growth inhibition: 79% (active)
[1]; at 50.0 µM
  growth inhibition: 89.3% (active)
[2]; [7]
  growth inhibition: -9%
[2]; [8]
  growth inhibition: 85% (active)
[2]; at 50.0 µM
  growth inhibition: 91.4% (active)
[3]; [7]
  growth inhibition: 3%
[3]; [8]
  growth inhibition: 82% (active)
[3]; at 50.0 µM
  growth inhibition: 90.7% (active)
[4]; [7]
  growth inhibition: 9%
[4]; [8]
  growth inhibition: 87% (active)
[4]; at 50.0 µM
  growth inhibition: 82.7% (active)
[5]; [7]
  growth inhibition: -17%
[5]; [8]
  growth inhibition: 96% (active)
[5]; at 50.0 µM
  growth inhibition: 89.2% (active)
[6]; [7]
  growth inhibition: -7%
[6]; [8]
  growth inhibition: 93% (active)
[6]; at 50.0 µM
  growth inhibition: 88.8% (active)

## O=C(OCCC1CCCCC1)c1cc([N+](=O)[O-])cc([N+](=O)[O-])c1
[1]; [7]
  growth inhibition: 4%
[1]; [8]
  growth inhibition: 79% (active)
[1]; at 50.0 µM
  growth inhibition: 83.1% (active)
[2]; [7]
  growth inhibition: 13%
[2]; [8]
  growth inhibition: 76% (active)
[2]; at 50.0 µM
  growth inhibition: 75% (active)
[3]; [7]
  growth inhibition: 10%
[3]; [8]
  growth inhibition: 70% (active)
[3]; at 50.0 µM
  growth inhibition: 90.3% (active)
[4]; [7]
  growth inhibition: 6%
[4]; [8]
  growth inhibition: 71% (active)
[4]; at 50.0 µM
  growth inhibition: 80.5% (active)
[5]; [7]
  growth inhibition: 5%
[5]; [8]
  growth inhibition: 82% (active)
[5]; at 50.0 µM
  growth inhibition: 88.5% (active)
[6]; [7]
  growth inhibition: 12%
[6]; [8]
  growth inhibition: 86% (active)
[6]; at 50.0 µM
  growth inhibition: 89.8% (active)

## [Pt].c1ccc([PH+](CC[PH+](CC[PH+](c2ccccc2)c2ccccc2)CC[PH+](c2ccccc2)c2ccccc2)c2ccccc2)cc1
[1]; [7]
  growth inhibition: 54%
[1]; [8]
  growth inhibition: 96% (active)
[1]; at 50.0 µM
  growth inhibition: 89.8% (active)
[2]; [7]
  growth inhibition: 97% (active)
[2]; [8]
  growth inhibition: 98% (active)
[2]; at 50.0 µM
  growth inhibition: 90.7% (active)
[3]; [7]
  growth inhibition: 28%
[3]; [8]
  growth inhibition: 97% (active)
[3]; at 50.0 µM
  growth inhibition: 91.7% (active)
[4]; [7]
  growth inhibition: 27%
[4]; [8]
  growth inhibition: 97% (active)
[4]; at 50.0 µM
  growth inhibition: 89.3% (active)
[5]; [7]
  growth inhibition: 93% (active)
[5]; [8]
  growth inhibition: 97% (active)
[5]; at 50.0 µM
  growth inhibition: 89.8% (active)
[6]; [7]
  growth inhibition: 68%
[6]; [8]
  growth inhibition: 97% (active)
[6]; at 50.0 µM
  growth inhibition: 88.7% (active)

## COc1ccc(/C(=N/NC(N)=O)C(c2ccc(OC)cc2)C2C(=O)Oc3ccccc32)cc1 (configuration not stated)
[1]; [7]
  growth inhibition: -7%
[1]; [8]
  growth inhibition: 88% (active)
[1]; at 50.0 µM
  growth inhibition: 98.2% (active)
[2]; [7]
  growth inhibition: -59%
[2]; [8]
  growth inhibition: 96% (active)
[2]; at 50.0 µM
  growth inhibition: 99% (active)
[3]; [7]
  growth inhibition: -4%
[3]; [8]
  growth inhibition: 86% (active)
[3]; at 50.0 µM
  growth inhibition: 98.6% (active)
[4]; [7]
  growth inhibition: 0%
[4]; [8]
  growth inhibition: 77% (active)
[4]; at 50.0 µM
  growth inhibition: 88.8% (active)
[5]; [7]
  growth inhibition: 0%
[5]; [8]
  growth inhibition: 83% (active)
[5]; at 50.0 µM
  growth inhibition: 99.2% (active)
[6]; [7]
  growth inhibition: -2%
[6]; [8]
  growth inhibition: 95% (active)
[6]; at 50.0 µM
  growth inhibition: 98.4% (active)

## O/N=C1/CCCC/C1=C\c1ccc(Cl)c(Cl)c1
[1]; [7]
  growth inhibition: 5%
[1]; [8]
  growth inhibition: 99% (active)
[1]; at 50.0 µM
  growth inhibition: 98.8% (active)
[2]; [7]
  growth inhibition: 1%
[2]; [8]
  growth inhibition: 99% (active)
[2]; at 50.0 µM
  growth inhibition: 99.3% (active)
[3]; [7]
  growth inhibition: 28%
[3]; [8]
  growth inhibition: 100% (active)
[3]; at 50.0 µM
  growth inhibition: 99.2% (active)
[4]; [7]
  growth inhibition: -6%
[4]; [8]
  growth inhibition: 99% (active)
[4]; at 50.0 µM
  growth inhibition: 99.2% (active)
[5]; [7]
  growth inhibition: -3%
[5]; [8]
  growth inhibition: 99% (active)
[5]; at 50.0 µM
  growth inhibition: 99.3% (active)
[6]; [7]
  growth inhibition: 11%
[6]; [8]
  growth inhibition: 96% (active)
[6]; at 50.0 µM
  growth inhibition: 99.1% (active)

## O=C(/C=C\C(=O)Nc1cccc(N(Cc2ccccc2)Cc2ccccc2)c1)Nc1cccc(N(Cc2ccccc2)Cc2ccccc2)c1
[1]; [7]
  growth inhibition: -5%
[1]; [8]
  growth inhibition: 2%
[1]; at 50.0 µM
  growth inhibition: 61.5%
[2]; [7]
  growth inhibition: -10%
[2]; [8]
  growth inhibition: -1%
[2]; at 50.0 µM
  growth inhibition: 87.2% (active)
[3]; [7]
  growth inhibition: 0%
[3]; [8]
  growth inhibition: 5%
[3]; at 50.0 µM
  growth inhibition: 85.5% (active)
[4]; [7]
  growth inhibition: 4%
[4]; [8]
  growth inhibition: 13%
[4]; at 50.0 µM
  growth inhibition: 67%
[5]; [7]
  growth inhibition: -2%
[5]; [8]
  growth inhibition: 3%
[5]; at 50.0 µM
  growth inhibition: 46.2%
[6]; [7]
  growth inhibition: -3%
[6]; [8]
  growth inhibition: 3%
[6]; at 50.0 µM
  growth inhibition: 82% (active)
